Holding throughout (assay): PBM; 200 nM protein, PBS
Common to all, as to conditions: dsDNA, one strand shown

The target of assay [1] is HESX1 (Homo sapiens, UniProt Q9UBX0 95-180, R165K).
The target in assay [2] is HESX1 (Homo sapiens, UniProt Q9UBX0 95-180).
The target in assay [3] is ALX4 (Homo sapiens, UniProt Q9H161 200-286).
Assay [4] addresses ALX4 (Homo sapiens, UniProt Q9H161 200-286, Q225E).
For another assay, the target named is T1, NKX2-6 (Homo sapiens, UniProt A6NCS4 118-204, R150C).
T1 sequence: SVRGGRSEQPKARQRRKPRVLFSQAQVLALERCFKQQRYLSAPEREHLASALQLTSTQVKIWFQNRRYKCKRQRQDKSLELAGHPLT

The target in assay [5] is ALX1 (Homo sapiens, UniProt Q15699 118-204, L144V).
Assay [6] deals with ALX1 (Homo sapiens, UniProt Q15699 118-204, L144R).
In assay [7] the target is HESX1 (Homo sapiens, UniProt Q9UBX0 95-180, R109Q).
Assay [8] concerns the target HESX1 (Homo sapiens, UniProt Q9UBX0 95-180, P111T).
Assay [9] deals with HESX1 (Homo sapiens, UniProt Q9UBX0 95-180, F115L).
Assay [10] addresses ALX1 (Homo sapiens, UniProt Q15699 118-204).
Assay [11] addresses T2, PAX4 (Homo sapiens, UniProt O43316 9-242, R200K).
T2 sequence: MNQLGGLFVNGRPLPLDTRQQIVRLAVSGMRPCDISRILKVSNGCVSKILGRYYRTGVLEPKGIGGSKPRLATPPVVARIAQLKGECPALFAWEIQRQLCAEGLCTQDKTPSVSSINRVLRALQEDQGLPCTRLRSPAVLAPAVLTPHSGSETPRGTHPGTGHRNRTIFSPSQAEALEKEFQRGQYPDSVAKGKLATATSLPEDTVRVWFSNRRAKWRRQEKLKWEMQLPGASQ

Assay [12] addresses PRRX1 (Homo sapiens, UniProt P54821 80-166, F113S).
In assay [13] the target is T3, PAX4 (Homo sapiens, UniProt O43316 9-242).
T3 sequence: T2 sequence with K192R

Assay [14] addresses ALX3 (Homo sapiens, UniProt O95076 139-225, N203Q).
For assay [15], the target named is T4, PAX4 (Homo sapiens, UniProt O43316 9-242, R200Q).
T4 sequence: T2 sequence with K192Q

The next assay concerns the target SHOX (Homo sapiens, UniProt O15266 103-189, R173C).
The target of assay [16] is T5, PAX4 (Homo sapiens, UniProt O43316 9-242, F177V).
T5 sequence: T2 sequence with F169V, K192R

Assay [17] addresses ALX3 (Homo sapiens, UniProt O95076 139-225).
The target of assay [18] is T6, PAX4 (Homo sapiens, UniProt O43316 9-242, F177Y).
T6 sequence: T2 sequence with F169Y, K192R

In assay [19] the target is PROP1 (Homo sapiens, UniProt O75360 56-141).
Assay [20] addresses PROP1 (Homo sapiens, UniProt O75360 56-141, R99H).
The target of assay [21] is ALX3 (Homo sapiens, UniProt O95076 139-225, L168Q).
Assay [22] has as its target ALX3 (Homo sapiens, UniProt O95076 139-225, L168V).
Assay [23] has as its target PROP1 (Homo sapiens, UniProt O75360 56-141, F88S).
The target of assay [24] is T7, PAX4 (Homo sapiens, UniProt O43316 9-242, R227W).
T7 sequence: T2 sequence with K192R, R219W

In assay [25] the target is ALX3 (Homo sapiens, UniProt O95076 139-225, N203S).
Assay [26] addresses PRRX1 (Homo sapiens, UniProt P54821 80-166).
The target of assay [27] is VAX1 (Homo sapiens, UniProt Q5SQQ9 86-172).
The target of assay [28] is VAX1 (Homo sapiens, UniProt Q5SQQ9 86-172, T142I).
Assay [29] deals with VAX1 (Homo sapiens, UniProt Q5SQQ9 86-172, K157R).
Assay [30] addresses NKX3-2 (Homo sapiens, UniProt P78367 192-278, P234S).
The target of assay [31] is NKX3-2 (Homo sapiens, UniProt P78367 192-278).

Where a chain is given by its changes, count along the chain named.

HESX1 (Homo sapiens, UniProt Q9UBX0 95-180, P111T), sequence (Q9UBX0 95-180 P111T): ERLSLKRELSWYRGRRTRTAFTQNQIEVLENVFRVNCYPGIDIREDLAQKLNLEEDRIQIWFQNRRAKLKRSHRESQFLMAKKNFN
HESX1 (Homo sapiens, UniProt Q9UBX0 95-180, R165K), sequence (Q9UBX0 95-180 R165K): as the sequence (Q9UBX0 95-180 P111T) above, with T17P, R71K counted along it
PRRX1 (Homo sapiens, UniProt P54821 80-166, F113S), sequence (P54821 80-166 F113S): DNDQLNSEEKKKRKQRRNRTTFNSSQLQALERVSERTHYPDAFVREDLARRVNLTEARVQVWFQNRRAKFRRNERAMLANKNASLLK
ALX4 (Homo sapiens, UniProt Q9H161 200-286), sequence (Q9H161 200-286): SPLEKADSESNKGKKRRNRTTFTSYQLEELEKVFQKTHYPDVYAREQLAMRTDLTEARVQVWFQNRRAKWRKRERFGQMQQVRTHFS
HESX1 (Homo sapiens, UniProt Q9UBX0 95-180, R109Q), sequence (Q9UBX0 95-180 R109Q): as the sequence (Q9UBX0 95-180 P111T) above, with R15Q, T17P counted along it
ALX4 (Homo sapiens, UniProt Q9H161 200-286, Q225E), sequence (Q9H161 200-286 Q225E): as the sequence (Q9H161 200-286) above, with Q26E counted along it
PRRX1 (Homo sapiens, UniProt P54821 80-166), sequence (P54821 80-166): as the sequence (P54821 80-166 F113S) above, with S34F counted along it
HESX1 (Homo sapiens, UniProt Q9UBX0 95-180), sequence (Q9UBX0 95-180): as the sequence (Q9UBX0 95-180 P111T) above, with T17P counted along it
HESX1 (Homo sapiens, UniProt Q9UBX0 95-180, F115L), sequence (Q9UBX0 95-180 F115L): as the sequence (Q9UBX0 95-180 P111T) above, with T17P, F21L counted along it
ALX1 (Homo sapiens, UniProt Q15699 118-204, L144V), sequence (Q15699 118-204 L144V): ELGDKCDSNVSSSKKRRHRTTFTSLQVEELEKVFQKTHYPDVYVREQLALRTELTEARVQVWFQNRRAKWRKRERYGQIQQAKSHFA
ALX1 (Homo sapiens, UniProt Q15699 118-204, L144R), sequence (Q15699 118-204 L144R): as the sequence (Q15699 118-204 L144V) above, with V27R counted along it
ALX1 (Homo sapiens, UniProt Q15699 118-204), sequence (Q15699 118-204): as the sequence (Q15699 118-204 L144V) above, with V27L counted along it
NKX3-2 (Homo sapiens, UniProt P78367 192-278, P234S), sequence (P78367 192-278 P234S): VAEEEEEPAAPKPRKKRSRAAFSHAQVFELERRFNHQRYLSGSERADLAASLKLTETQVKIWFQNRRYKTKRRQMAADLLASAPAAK
SHOX, sequence (O15266 103-189 R173C): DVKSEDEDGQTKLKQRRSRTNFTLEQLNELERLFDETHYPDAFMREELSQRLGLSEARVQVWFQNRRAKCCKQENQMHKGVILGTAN
ALX3 (Homo sapiens, UniProt O95076 139-225), sequence (O95076 139-225): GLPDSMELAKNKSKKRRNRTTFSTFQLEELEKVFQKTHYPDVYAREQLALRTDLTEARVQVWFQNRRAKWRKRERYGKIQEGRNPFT
ALX3 (Homo sapiens, UniProt O95076 139-225, L168Q), sequence (O95076 139-225 L168Q): as the sequence (O95076 139-225) above, with L30Q counted along it
ALX3 (Homo sapiens, UniProt O95076 139-225, L168V), sequence (O95076 139-225 L168V): as the sequence (O95076 139-225) above, with L30V counted along it
VAX1 (Homo sapiens, UniProt Q5SQQ9 86-172, K157R), sequence (Q5SQQ9 86-172 K157R): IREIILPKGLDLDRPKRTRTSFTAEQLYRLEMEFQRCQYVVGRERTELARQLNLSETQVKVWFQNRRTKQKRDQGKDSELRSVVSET
PROP1 (Homo sapiens, UniProt O75360 56-141), sequence (O75360 56-141): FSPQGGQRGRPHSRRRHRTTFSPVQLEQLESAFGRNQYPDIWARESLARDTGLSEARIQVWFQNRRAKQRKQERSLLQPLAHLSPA
VAX1 (Homo sapiens, UniProt Q5SQQ9 86-172), sequence (Q5SQQ9 86-172): as the sequence (Q5SQQ9 86-172 K157R) above, with R72K counted along it
PROP1 (Homo sapiens, UniProt O75360 56-141, R99H), sequence (O75360 56-141 R99H): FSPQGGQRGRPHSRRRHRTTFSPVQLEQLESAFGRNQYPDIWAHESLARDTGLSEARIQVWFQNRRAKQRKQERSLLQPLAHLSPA
NKX3-2 (Homo sapiens, UniProt P78367 192-278), sequence (P78367 192-278): as the sequence (P78367 192-278 P234S) above, with S43P counted along it
VAX1 (Homo sapiens, UniProt Q5SQQ9 86-172, T142I), sequence (Q5SQQ9 86-172 T142I): as the sequence (Q5SQQ9 86-172 K157R) above, with T57I, R72K counted along it
ALX3 (Homo sapiens, UniProt O95076 139-225, N203Q), sequence (O95076 139-225 N203Q): as the sequence (O95076 139-225) above, with N65Q counted along it
PROP1 (Homo sapiens, UniProt O75360 56-141, F88S), sequence (O75360 56-141 F88S): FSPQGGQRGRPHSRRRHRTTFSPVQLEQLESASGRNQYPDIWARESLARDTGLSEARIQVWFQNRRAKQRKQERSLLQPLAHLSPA
ALX3 (Homo sapiens, UniProt O95076 139-225, N203S), sequence (O95076 139-225 N203S): as the sequence (O95076 139-225) above, with N65S counted along it

Consider CCATAATA, for which the binding signal with HESX1 [1] is 8.68 upbm affinity estimate (log intensity, higher = more binding, comparable within an allelic series); with HESX1 [2], 8.79 upbm affinity estimate (log intensity, higher = more binding, comparable within an allelic series).

As to CACGGCTG, the binding signal in the assay with HESX1 [1] was 6.44 upbm affinity estimate (log intensity, higher = more binding, comparable within an allelic series); with ALX4 [3] it was 7.95 upbm affinity estimate (log intensity, higher = more binding, comparable within an allelic series); with ALX4 [4], 7.97 upbm affinity estimate (log intensity, higher = more binding, comparable within an allelic series); in the assay with HESX1 [2], 6.33 upbm affinity estimate (log intensity, higher = more binding, comparable within an allelic series); with NKX2-6, 9.52 upbm affinity estimate (log intensity, higher = more binding, comparable within an allelic series); with ALX1 [5], 6.21 upbm affinity estimate (log intensity, higher = more binding, comparable within an allelic series). Further, the binding signal in the assay with ALX1 [6] was 6.3 upbm affinity estimate (log intensity, higher = more binding, comparable within an allelic series); in the assay with HESX1 [7], 6.53 upbm affinity estimate (log intensity, higher = more binding, comparable within an allelic series); with HESX1 [8], 6.39 upbm affinity estimate (log intensity, higher = more binding, comparable within an allelic series); in the assay with HESX1 [9], 6.49 upbm affinity estimate (log intensity, higher = more binding, comparable within an allelic series); in the assay with ALX1 [10] it was 6.11 upbm affinity estimate (log intensity, higher = more binding, comparable within an allelic series).

As for AATTAACC, the binding signal with HESX1 [1] is 11.5 upbm affinity estimate (log intensity, higher = more binding, comparable within an allelic series); with ALX4 [3], 13.6 upbm affinity estimate (log intensity, higher = more binding, comparable within an allelic series); with PAX4 [11] it was 11.6 upbm affinity estimate (log intensity, higher = more binding, comparable within an allelic series); with PRRX1 [12], 11 upbm affinity estimate (log intensity, higher = more binding, comparable within an allelic series); with PAX4 [13], 12.1 upbm affinity estimate (log intensity, higher = more binding, comparable within an allelic series); with ALX4 [4] it was 12.7 upbm affinity estimate (log intensity, higher = more binding, comparable within an allelic series). Also, the binding signal is 11.5 upbm affinity estimate (log intensity, higher = more binding, comparable within an allelic series) in the assay with HESX1 [2]; 11.3 upbm affinity estimate (log intensity, higher = more binding, comparable within an allelic series) with ALX1 [5]; 8.33 upbm affinity estimate (log intensity, higher = more binding, comparable within an allelic series) with ALX3 [14]; 11.9 upbm affinity estimate (log intensity, higher = more binding, comparable within an allelic series) with PAX4 [15]; 9.27 upbm affinity estimate (log intensity, higher = more binding, comparable within an allelic series) with SHOX; 11.2 upbm affinity estimate (log intensity, higher = more binding, comparable within an allelic series) with ALX1 [6]. The binding signal was 10.4 upbm affinity estimate (log intensity, higher = more binding, comparable within an allelic series) with PAX4 [16]; 12.3 upbm affinity estimate (log intensity, higher = more binding, comparable within an allelic series) in the assay with ALX3 [17]; 10.8 upbm affinity estimate (log intensity, higher = more binding, comparable within an allelic series) in the assay with PAX4 [18]; 11.1 upbm affinity estimate (log intensity, higher = more binding, comparable within an allelic series) in the assay with PROP1 [19]; 8.77 upbm affinity estimate (log intensity, higher = more binding, comparable within an allelic series) with HESX1 [7]; 10.7 upbm affinity estimate (log intensity, higher = more binding, comparable within an allelic series) with PROP1 [20]. The binding signal in the assay with ALX3 [21] is 10.3 upbm affinity estimate (log intensity, higher = more binding, comparable within an allelic series); in the assay with HESX1 [8], 10.3 upbm affinity estimate (log intensity, higher = more binding, comparable within an allelic series); with ALX3 [22], 9.89 upbm affinity estimate (log intensity, higher = more binding, comparable within an allelic series); with PROP1 [23], 7.52 upbm affinity estimate (log intensity, higher = more binding, comparable within an allelic series); in the assay with HESX1 [9], 7.7 upbm affinity estimate (log intensity, higher = more binding, comparable within an allelic series); in the assay with PAX4 [24], 10.8 upbm affinity estimate (log intensity, higher = more binding, comparable within an allelic series). Further, the binding signal with ALX1 [10] is 12.1 upbm affinity estimate (log intensity, higher = more binding, comparable within an allelic series); with ALX3 [25] it was 8.5 upbm affinity estimate (log intensity, higher = more binding, comparable within an allelic series); in the assay with PRRX1 [26], 13.2 upbm affinity estimate (log intensity, higher = more binding, comparable within an allelic series).

GCCGGCGA: the binding signal is 6.47 upbm affinity estimate (log intensity, higher = more binding, comparable within an allelic series) in the assay with HESX1 [1]; 9.18 upbm affinity estimate (log intensity, higher = more binding, comparable within an allelic series) with PAX4 [11]; 9.26 upbm affinity estimate (log intensity, higher = more binding, comparable within an allelic series) in the assay with PRRX1 [12]; 9.12 upbm affinity estimate (log intensity, higher = more binding, comparable within an allelic series) with PAX4 [13]; 6.42 upbm affinity estimate (log intensity, higher = more binding, comparable within an allelic series) in the assay with HESX1 [2]; 9.11 upbm affinity estimate (log intensity, higher = more binding, comparable within an allelic series) with PAX4 [15]. In addition, the binding signal in the assay with PAX4 [16] was 9.13 upbm affinity estimate (log intensity, higher = more binding, comparable within an allelic series); with PAX4 [18], 9.03 upbm affinity estimate (log intensity, higher = more binding, comparable within an allelic series); in the assay with HESX1 [7], 6.45 upbm affinity estimate (log intensity, higher = more binding, comparable within an allelic series); with VAX1 [27] it was 6.87 upbm affinity estimate (log intensity, higher = more binding, comparable within an allelic series); with HESX1 [8] it was 6.41 upbm affinity estimate (log intensity, higher = more binding, comparable within an allelic series); in the assay with HESX1 [9], 6.43 upbm affinity estimate (log intensity, higher = more binding, comparable within an allelic series). The binding signal is 7.22 upbm affinity estimate (log intensity, higher = more binding, comparable within an allelic series) with VAX1 [28]; 9.19 upbm affinity estimate (log intensity, higher = more binding, comparable within an allelic series) with PAX4 [24]; 9.42 upbm affinity estimate (log intensity, higher = more binding, comparable within an allelic series) with PRRX1 [26]; 7.26 upbm affinity estimate (log intensity, higher = more binding, comparable within an allelic series) in the assay with VAX1 [29].

With CAATAATG, the binding signal with HESX1 [1] is 8.97 upbm affinity estimate (log intensity, higher = more binding, comparable within an allelic series); in the assay with HESX1 [2] it was 9.26 upbm affinity estimate (log intensity, higher = more binding, comparable within an allelic series).

Take AATTGAGT: the binding signal with HESX1 [1] is 9.4 upbm affinity estimate (log intensity, higher = more binding, comparable within an allelic series); with HESX1 [2] it was 9.59 upbm affinity estimate (log intensity, higher = more binding, comparable within an allelic series).

As to CCCAGTGC, the binding signal with HESX1 [1] is 6.38 upbm affinity estimate (log intensity, higher = more binding, comparable within an allelic series); with ALX4 [3], 8 upbm affinity estimate (log intensity, higher = more binding, comparable within an allelic series); in the assay with ALX4 [4] it was 8.11 upbm affinity estimate (log intensity, higher = more binding, comparable within an allelic series); with HESX1 [2], 6.3 upbm affinity estimate (log intensity, higher = more binding, comparable within an allelic series); with HESX1 [7] it was 6.56 upbm affinity estimate (log intensity, higher = more binding, comparable within an allelic series); with HESX1 [8] it was 6.45 upbm affinity estimate (log intensity, higher = more binding, comparable within an allelic series). In the assay with HESX1 [9], the binding signal was 6.56 upbm affinity estimate (log intensity, higher = more binding, comparable within an allelic series).

On to TAAATTCA, for which the binding signal is 7.34 upbm affinity estimate (log intensity, higher = more binding, comparable within an allelic series) with HESX1 [1] and 7.46 upbm affinity estimate (log intensity, higher = more binding, comparable within an allelic series) in the assay with HESX1 [2].

As to CGCCTAGC, the binding signal with HESX1 [1] is 6.27 upbm affinity estimate (log intensity, higher = more binding, comparable within an allelic series); with PRRX1 [12] it was 9.26 upbm affinity estimate (log intensity, higher = more binding, comparable within an allelic series); with HESX1 [2] it was 6.37 upbm affinity estimate (log intensity, higher = more binding, comparable within an allelic series); with HESX1 [7] it was 6.4 upbm affinity estimate (log intensity, higher = more binding, comparable within an allelic series); with HESX1 [8], 6.38 upbm affinity estimate (log intensity, higher = more binding, comparable within an allelic series); with HESX1 [9] it was 6.57 upbm affinity estimate (log intensity, higher = more binding, comparable within an allelic series). The binding signal with NKX3-2 [30] is 10.6 upbm affinity estimate (log intensity, higher = more binding, comparable within an allelic series); in the assay with PRRX1 [26], 9.27 upbm affinity estimate (log intensity, higher = more binding, comparable within an allelic series); with NKX3-2 [31], 10.6 upbm affinity estimate (log intensity, higher = more binding, comparable within an allelic series).

The record behind these values is paper PMC11006913.
